From PubChem BioAssay
Activity calls are given as the source filed them.

Legend:
[1] = system: Plasmodium falciparum Sir2 (PF13_0152, Sir2A); assay: pfSir2 binders on small-molecule microarrays, primary screen, biochemical, small-molecule microarray, 635 nm fluorescence (AID 1098); conditions: small-molecule microarray binding, fluorescence 635 nm; higher = more signal;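 further: score merges spot fluorescence intensity with its signal-to-noise ratio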
[2] = small-molecule microarray binders of probe aDKK1, primary screen, biochemical, biotinylated probe, 635/667 nm fluorescence (AID 1099); conditions: higher = more signal;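 further: score merges 667nm spot fluorescence with signal to noise across triplicate slides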
[3] = small-molecule microarray binders of probe aCHRDL2, primary screen, biochemical, biotinylated probe, 635/667 nm fluorescence (AID 1100); conditions: higher = more signal
[4] = splicing luciferase reporter signal modulators, primary screen, spliceosome inhibition project, cell-based, HEK293, splice +/- reporter (AID 1101); conditions: luminescence, 24 h, higher = more signal, called active from +8 up or from −8 down;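 further: HEK293 cells carrying a splicing-competent luciferase reporter gene; test concentration not given here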
[5] = target: Fibroblast growth factor 10 (Homo sapiens) (UniProt O15520); assay: FGF10 binders on small-molecule microarrays, primary screen, biochemical, small-molecule microarray, 635 nm fluorescence (AID 1102); conditions: FGF10 binding, fluorescence 635 nm, higher = more signal
Sequence of Fibroblast growth factor 10 (Homo sapiens) (O15520 whole entry, looked up): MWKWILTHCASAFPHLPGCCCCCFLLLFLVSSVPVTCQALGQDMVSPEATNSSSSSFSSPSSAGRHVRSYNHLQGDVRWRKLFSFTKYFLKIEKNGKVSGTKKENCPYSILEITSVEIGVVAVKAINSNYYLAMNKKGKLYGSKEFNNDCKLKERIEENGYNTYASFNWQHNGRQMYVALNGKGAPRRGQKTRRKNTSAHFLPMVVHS

[6] = system: glycogen synthase kinase-3 (GSK3A per assay name; protocol says GSK3B); assay: GSK3 binders on small-molecule microarrays, primary screen, biochemical, small-molecule microarray, 635 nm fluorescence, GSK3A (AID 1103); conditions: small-molecule microarray binding, fluorescence 635 nm; higher = more signal; further: the record names both GSK3A and GSK3B
[7] = target: Epidermal growth factor receptor (Homo sapiens) (UniProt P00533); assay: EGFR binders on small-molecule microarrays, primary screen, biochemical, small-molecule microarray, 635 nm fluorescence (AID 1104); conditions: EGFR binding, higher = more signal;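 further: score merges 667 nm emission intensity with spot signal to noise over triplicate slides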
Sequence of Epidermal growth factor receptor (Homo sapiens) (P00533 whole entry, looked up): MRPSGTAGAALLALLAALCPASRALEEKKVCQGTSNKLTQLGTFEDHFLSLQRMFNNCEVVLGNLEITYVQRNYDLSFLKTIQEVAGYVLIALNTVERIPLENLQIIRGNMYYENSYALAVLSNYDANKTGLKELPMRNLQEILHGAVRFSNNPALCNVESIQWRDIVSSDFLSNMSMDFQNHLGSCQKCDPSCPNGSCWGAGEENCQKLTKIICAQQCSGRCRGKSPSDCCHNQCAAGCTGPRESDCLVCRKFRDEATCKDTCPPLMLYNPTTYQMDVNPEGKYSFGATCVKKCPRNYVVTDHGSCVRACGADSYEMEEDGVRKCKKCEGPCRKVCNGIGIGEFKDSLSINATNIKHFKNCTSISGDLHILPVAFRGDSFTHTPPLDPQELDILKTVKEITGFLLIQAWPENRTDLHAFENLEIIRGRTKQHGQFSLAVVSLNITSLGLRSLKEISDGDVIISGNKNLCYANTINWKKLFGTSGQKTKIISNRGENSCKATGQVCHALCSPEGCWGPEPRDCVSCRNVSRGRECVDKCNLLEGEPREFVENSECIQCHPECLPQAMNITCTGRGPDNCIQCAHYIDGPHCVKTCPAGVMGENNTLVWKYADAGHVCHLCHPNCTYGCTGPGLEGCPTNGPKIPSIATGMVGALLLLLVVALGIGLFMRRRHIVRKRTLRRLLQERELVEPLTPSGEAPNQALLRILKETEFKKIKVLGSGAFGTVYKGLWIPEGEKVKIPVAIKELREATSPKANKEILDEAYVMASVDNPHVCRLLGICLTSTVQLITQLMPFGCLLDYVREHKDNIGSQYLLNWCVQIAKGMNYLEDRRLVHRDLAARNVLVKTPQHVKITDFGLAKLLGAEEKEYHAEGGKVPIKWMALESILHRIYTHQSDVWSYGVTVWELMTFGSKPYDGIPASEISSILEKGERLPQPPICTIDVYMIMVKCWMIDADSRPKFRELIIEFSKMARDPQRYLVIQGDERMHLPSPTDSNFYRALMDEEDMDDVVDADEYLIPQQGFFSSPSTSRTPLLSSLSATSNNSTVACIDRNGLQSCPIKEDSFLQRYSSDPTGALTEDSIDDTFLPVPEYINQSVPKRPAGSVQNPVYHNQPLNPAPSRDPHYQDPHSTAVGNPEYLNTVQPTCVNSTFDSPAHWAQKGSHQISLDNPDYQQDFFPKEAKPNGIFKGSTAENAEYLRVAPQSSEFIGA

[8] = target: Follistatin-related protein 3 (Homo sapiens) (UniProt O95633); assay: FSTL3 binders on small-molecule microarrays, primary screen, biochemical, small-molecule microarray, 635 nm fluorescence (AID 1105); conditions: FSTL3 binding, higher = more signal;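 further: score merges emission near 667 nm and signal to noise per printed spot across three slides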
Sequence of Follistatin-related protein 3 (Homo sapiens) (O95633 whole entry, looked up): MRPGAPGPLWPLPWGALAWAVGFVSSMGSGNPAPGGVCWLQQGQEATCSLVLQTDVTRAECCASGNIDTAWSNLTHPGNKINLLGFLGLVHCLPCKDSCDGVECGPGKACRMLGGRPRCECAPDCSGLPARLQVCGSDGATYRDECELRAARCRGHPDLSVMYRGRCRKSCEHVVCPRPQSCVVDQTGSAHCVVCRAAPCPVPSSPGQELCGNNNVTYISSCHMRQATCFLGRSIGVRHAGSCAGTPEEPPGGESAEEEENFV

[9] = target: Dickkopf-related protein 1 (Homo sapiens) (UniProt O94907); assay: DKK1 binders on small-molecule microarrays, primary screen, biochemical, small-molecule microarray, 635 nm fluorescence scan (AID 1106); conditions: DKK1 binding, higher = more signal;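 further: score merges emission near 667 nm with signal to noise over three replicate slides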
Sequence of Dickkopf-related protein 1 (Homo sapiens) (O94907 whole entry, looked up): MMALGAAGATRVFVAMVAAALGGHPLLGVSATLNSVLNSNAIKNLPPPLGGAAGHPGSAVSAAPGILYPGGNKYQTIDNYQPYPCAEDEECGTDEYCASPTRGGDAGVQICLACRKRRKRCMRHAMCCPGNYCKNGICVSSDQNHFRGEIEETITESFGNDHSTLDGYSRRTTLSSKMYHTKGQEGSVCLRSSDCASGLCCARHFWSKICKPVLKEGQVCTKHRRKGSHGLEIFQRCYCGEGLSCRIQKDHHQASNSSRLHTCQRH

[10] = system: Inhibin beta A chain (activin A); assay: INHBA (activin A) binders on microarrays, primary screen, biochemical, small-molecule microarray, 635 nm fluorescence scan (AID 1107); conditions: small-molecule microarray binding, higher = more signal;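 further: mouse activin A protein probed at 4.33 µg/mL on printed slides; score merges bound-protein fluorescence near 667 nm with spot signal-to-noise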
[11] = system: Human papillomavirus type 1a protein E7 (residues 44-93); assay: HPV1a E7 fragment binders on microarrays, primary screen, biochemical, small-molecule microarray, residues 44-93, 635 nm fluorescence (AID 1108); conditions: small-molecule microarray binding, fluorescence 635 nm; higher = more signal;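 further: E7 fragment applied at 1 µg/mL in TBST for 1 h at 4 C; score combines spot fluorescence with its signal to noise ratio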
[12] = modulators of HCV replicon luciferase signal, primary screen, HCV replication inhibitor project, Huh7 cells, luciferase reporter (AID 1109); conditions: 48 h, higher = more signal;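 further: huh7 hepatoma cells harbouring a luciferase neomycin HCV replicon reporter; luciferase luminescence as measure of HCV replicon replication; test concentration not given here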
[13] = target: Left-right determination factor 2 (Homo sapiens) (UniProt O00292); assay: LEFTY2 binders on small-molecule microarrays, primary screen, biochemical, small-molecule microarray, 635 nm fluorescence scan (AID 1110); conditions: LEFTY2 binding, higher = more signal
Sequence of Left-right determination factor 2 (Homo sapiens) (O00292 whole entry, looked up): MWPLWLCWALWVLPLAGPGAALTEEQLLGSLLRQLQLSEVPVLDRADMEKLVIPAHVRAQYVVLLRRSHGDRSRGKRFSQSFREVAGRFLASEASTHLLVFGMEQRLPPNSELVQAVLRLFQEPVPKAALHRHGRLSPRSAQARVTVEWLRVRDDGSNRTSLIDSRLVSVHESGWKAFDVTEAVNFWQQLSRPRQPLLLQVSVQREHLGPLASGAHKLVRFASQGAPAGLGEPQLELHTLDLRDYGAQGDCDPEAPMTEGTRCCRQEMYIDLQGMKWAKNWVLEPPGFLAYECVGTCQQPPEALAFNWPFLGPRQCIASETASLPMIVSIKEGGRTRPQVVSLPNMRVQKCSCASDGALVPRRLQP

[14] = target: Calmodulin-1 (Homo sapiens) (UniProt P0DP23); assay: CALM1 binders on microarrays, EGTA buffer, profiling panel, biochemical, small-molecule microarray, Cy5-labelled CALM1 (AID 1111); conditions: Cy5-CALM1 binding fluorescence, higher = more signal;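 further: labelled calmodulin applied in Tris saline Tween buffer holding calcium plus EGTA and DTT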
[15] = target: Calmodulin-1 (Homo sapiens) (UniProt P0DP23); assay: calcium-bound CALM1 binders on microarrays, profiling panel, artefact control for SMM control-protein annotation, biochemical, small-molecule microarray, Cy5-labelled CALM1, plus calcium (AID 1112); conditions: Cy5-CALM1 binding fluorescence, higher = more signal;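 further: score merges spot fluorescence with signal to noise from triplicate slides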
[16] = small-molecule microarray binders of probe aWnt5a, primary screen, biochemical, biotinylated probe, 635/667 nm fluorescence (AID 1113); conditions: higher = more signal;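 further: score merges 667 nm fluorescence intensity with signal-to-noise per printed feature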
[17] = small-molecule microarray binders of probe aShh, primary screen, biochemical, biotinylated probe, 635/667 nm fluorescence (AID 1114); conditions: higher = more signal;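 further: probe is biotin-labelled aShh protein from a stem cell growth factor screen; measures binding of labelled protein to compounds printed on the slide; score merges feature fluorescence at 667 nm with signal-to-noise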
[18] = small-molecule microarray binders of probe aNog, primary screen, biochemical, biotinylated probe, 635/667 nm fluorescence (AID 1115); conditions: higher = more signal;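 further: probe is biotinylated aNog protein used at 0.15 µg/mL for 1 h at 4 C; z-score combines 667 nm fluorescence of each spot with its signal to noise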
[19] = target: Torsin-1A-interacting protein 1 (Homo sapiens) (UniProt Q5JTV8); assay: LAP1 binders from COS7 cell lysate, primary screen, small-molecule microarray, 635/667 nm fluorescence (AID 1116); conditions: COS7-hLAP1 lysate binding, 635 nm fluorescence, higher = more signal
Sequence of Torsin-1A-interacting protein 1 (Homo sapiens) (Q5JTV8 whole entry, looked up): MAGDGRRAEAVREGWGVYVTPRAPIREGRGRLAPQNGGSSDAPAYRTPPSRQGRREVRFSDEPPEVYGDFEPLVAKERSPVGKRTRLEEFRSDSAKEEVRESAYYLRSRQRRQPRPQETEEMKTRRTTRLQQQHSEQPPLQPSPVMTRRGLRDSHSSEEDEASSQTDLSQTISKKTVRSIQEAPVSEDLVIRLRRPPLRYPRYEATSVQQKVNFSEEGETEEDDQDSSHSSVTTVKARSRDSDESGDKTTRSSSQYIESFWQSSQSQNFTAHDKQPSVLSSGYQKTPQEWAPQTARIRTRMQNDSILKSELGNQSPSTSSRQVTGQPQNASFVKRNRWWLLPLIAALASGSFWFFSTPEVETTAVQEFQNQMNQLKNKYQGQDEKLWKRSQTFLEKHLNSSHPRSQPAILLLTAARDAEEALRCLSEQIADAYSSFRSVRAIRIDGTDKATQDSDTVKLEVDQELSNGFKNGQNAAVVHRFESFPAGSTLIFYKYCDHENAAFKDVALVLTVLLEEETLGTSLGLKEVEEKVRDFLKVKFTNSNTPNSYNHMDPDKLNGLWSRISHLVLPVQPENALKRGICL

[20] = target: Alpha-bungarotoxin (Bungarus multicinctus) (UniProt P60615); assay: alpha-bungarotoxin binders on microarray, profiling panel, artefact control for SMM control protein annotation, biochemical, small-molecule microarray, Alexa647 label, 635/667 nm fluorescence (AID 1117); conditions: alpha-BTX-A647 binding fluorescence, higher = more signal
Sequence of Alpha-bungarotoxin (Bungarus multicinctus) (P60615 whole entry, looked up): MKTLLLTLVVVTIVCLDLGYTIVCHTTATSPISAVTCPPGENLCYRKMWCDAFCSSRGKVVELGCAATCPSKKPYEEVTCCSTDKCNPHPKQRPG

| SMILES | composite z-score [1] | composite z-score [2] | composite z-score [3] | z-score [4] | composite z-score [5] | composite z-score [6] | composite z-score [7] | composite z-score [8] | composite z-score [9] | composite z-score [10] | composite z-score [11] | z-score [12] | composite z-score [13] | composite z-score [14] | composite z-score [15] | composite z-score [16] | composite z-score [17] | composite z-score [18] | composite z-score [19] | composite z-score [20] |
| --- | --- | --- | --- | --- | --- | --- | --- | --- | --- | --- | --- | --- | --- | --- | --- | --- | --- | --- | --- | --- |
| CON=C1c2cc(OC)ccc2O[C@H](c2cccc(OC)c2)[C@H]1O | 0.386 | -0.0086 | -0.365 | -0.268 (inactive) | 0.934 | 0.498 | 0.52 | 0.81 | 0.636 | 0.593 | 0.365 | 7.91 | 0.601 | -0.332 | -0.729 | -0.0165 | 0.172 | -0.0211 | 0.646 | -0.0531 |
| O=C1CCCC=C1C(O)c1ccc([N+](=O)[O-])cc1 (stereo not given) | -0.805 | -0.0341 | -0.429 | -0.337 (inactive) | 0.59 | 0.288 | 0.406 | 0.211 | 0.133 | 0.478 | -0.607 | -0.67 | 0.387 | -0.79 | -0.499 | -0.101 | -0.288 | -0.489 | 0.315 | -0.237 |
| COCCNC(=O)OCC1CCCC2(CC(OC(=O)NCc3cccc4ccccc34)CC(CCC(=O)N[C@@H](C)C(=O)OC)O2)O1 (stereo not given in full) | 0.798 | -0.252 | -0.589 | -0.674 (inactive) | 1.06 | 1.22 | 0.709 | 0.781 | 0.735 | -0.0341 | 1.35 | -0.942 | 0.781 | 0.171 | -0.62 | -0.144 | -0.0006 | -0.256 | 0.002 | 0.801 |
| C[C@@H]1CC[C@H]2C(=O)N3[C@@H](CC[C@@H](C)[C@@H]3c3ccc(Br)cc3)C(=O)N2[C@H]1c1ccc(Br)cc1 | 0.223 | -0.339 | -0.355 | -0.628 (inactive) | 0.592 | -0.0161 | 0.278 | 0.384 | 0.605 | 0.22 | -0.0146 | -1.82 | 0.31 | -0.209 | -0.188 | -0.105 | -0.138 | -0.113 | 0.08 | 0.371 |
| CC(C)=CCCC(C)=CCON=C1C[C@@H](O)[C@@H](O)[C@@H]2[C@@H]3C(=O)N([C@@H](C)c4ccccc4)C(=O)[C@@H]3CC[C@@H]12 | 0.277 | -0.213 | -0.572 | -0.168 (inactive) | 0.461 | 0.598 | 0.407 | 0.319 | 0.134 | 0.521 | 0.257 | 0.0308 | 0.898 | -0.544 | -0.406 | -0.012 | -0.289 | -0.247 | 0.222 | 0.551 |
| CC(C)CON=C1C[C@@H](O)[C@@H](O)[C@@H]2[C@@H]3C(=O)N(Cc4ccccc4)C(=O)[C@@H]3CC[C@H]12 | 0.296 | -0.373 | -0.583 | -1.59 (inactive) | 0.415 | 0.314 | 0.553 | 0.538 | 0.373 | -0.204 | -0.106 | -1.14 | 0.623 | -0.144 | -0.414 | -0.0107 | -0.324 | -0.169 | 0.163 | 0.506 |
